16 compounds from PubChem BioAssay can be followed below.

Experiment [1] has as its system TRPC4 beta (transient receptor potential cation channel C4), mouse. Nature of the experiment: TRPC4 cation channel opening, retest – cell-based, Fluo4 calcium, HEK293 TRPC4beta/mu-opioid, duplicates, 10 µM, confirmation (AID 2426;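 active means fluorescence ratio normalized to control raised more than 50% in primary screen plus both repeat runs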). The following applies: Fluo4 calcium fluorescence, at 10 µM; hits give high values.
In experiment [2] the test system is transient receptor potential cation channel C4 beta (TRPC4), mouse. Briefly: TRPC4 cation channel opening, second retest – cell-based, second round, Fluo4, HEK293 TRPC4beta/mu-opioid, 1 µM, confirmation (AID 2461;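 active means primary screen active and over 50% activation in each of two duplicate runs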). Conditions: Fluo4 calcium fluorescence, at 1 µM; hits give high values.
The subject of experiment [3] is TRPC4 (transient receptor potential cation channel C4 beta), mouse. Nature of the experiment: potentiation of DAMGO EC20 TRPC4 response – cell-based, second round, Fluo-4, HEK293 TRPC4beta/mu-opioid, 1 µM, confirmation (AID 2554;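 active means primary screen hit whose fluorescence ratio, in both repeats, exceeds the weak agonist control mean by 3 SD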). The following applies: DAMGO EC20, Fluo-4 calcium flux, at 1 µM; hits give high values.
Experiment [4] relates to TRPC4 beta (transient receptor potential cation channel C4), mouse. Briefly: potentiation of DAMGO EC20 TRPC4 response – cell-based, Fluo-4, HEK293 TRPC4beta/mu-opioid, confirmation (AID 2555;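 active means primary screen hit whose calcium fluorescence ratio, in both repeats, exceeds the weak agonist control mean by 3 SD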). Conditions: DAMGO EC20, Fluo-4 calcium flux, at 10 µM; hits give high values.
Experiment [5] concerns the target Short transient receptor potential channel 4 (Mus musculus) (UniProt Q9QUQ5). Briefly: blockers of DAMGO-evoked TRPC4 calcium flux – cell-based, Fluo4, HEK293 TRPC4beta/mu-opioid, confirmation (AID 2636;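 active means calcium signal cut by more than 3 SD below the full-agonist control yet still positive, in both repeats and the earlier primary screen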). Conditions: at 10 µM; hits give high values.
For experiment [6] the target is unchanged. Nature of the experiment: blockers of DAMGO-evoked TRPC4 calcium flux – cell-based, second round, Fluo4, HEK293 TRPC4beta/mu-opioid, 1 µM, confirmation (AID 2637).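 On inhibition: percent of integrated ratio relative to wells lacking test compound.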 Conditions: at 1 µM; hits give high values.
The target is the same in experiment [7]. Nature of the experiment: calcium entry via TRPC4 opening agents – cell-based, HEK293 TRPC4/mu-opioid, Fluo-4 calcium, dose response (AID 434937;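 active means primary screen activator hit with a dose response curve and TRPC4 channel activation at any tested dose; inactive means no activation, no dose response, or not a primary hit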).
Experiment [8] shares this target. Nature of the experiment: potentiation of DAMGO-evoked TRPC4 calcium signal – cell-based, HEK293 TRPC4/mu-opioid, Fluo-4 calcium, EC20 DAMGO, dose response (AID 434941;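 active means earlier screen potentiator hit that boosts the TRPC4 ion channel at some dose, with a dose response; inactive means no potentiation, no dose response, or not a prior hit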;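 further: calcium entry triggered by an EC20 dose of DAMGO at the co-expressed mu-opioid receptor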).
For experiment [9], the target named is Short transient receptor potential channel 6 (Mus musculus) (UniProt Q61143). Nature of the experiment: TRPC6 blockade by TRPC4 inhibitor hits – cell-based, HEK293, membrane potential dye, duplicate, selectivity assay for TRPC4 inhibitor project, confirmation (AID 434948;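 active means active in primary screen and both duplicates, each dropping signal beyond three positive-control SD with fluorescence still positive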). Conditions: HEK293 TRPC6, membrane potential dye fluorescence, at 10 µM, stimulated with maximal-effect acetylcholine; hits give high values.

Experiment [10] shares this target. Nature of the experiment: TRPC6 opening by TRPC4 activator hits – cell-based, HEK293, membrane potential dye, duplicate, selectivity assay for TRPC4 activator project, confirmation (AID 434950;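 active means membrane potential signal rise above negative control mean plus 3 SD in both duplicates, also active in the earlier TRPC4 screen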). Conditions: HEK293 TRPC6, membrane potential fluorescence, at 10 µM; activation: hits give high values; outcome: activation.
Experiment [11] has the same target. Briefly: positive modulators of mouse TRPC6 channel – HEK293 cells, membrane potential dye, duplicate, selectivity assay for TRPC4 potentiator project, confirmation (AID 434952;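 active means compound raising the membrane signal above positive-control mean plus 3 SD in both repeats, and a primary screen hit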). Conditions: HEK293 TRPC6, membrane potential dye fluorescence, at 10 µM, maximal acetylcholine added after compound; hits give high values.
The target in experiment [12] is Short transient receptor potential channel 4 (Mus musculus) (UniProt Q9QUQ5). Briefly: calcium flux activators in TRPC4/5HT1a cells, counter-screen for TRPC4 activator project, cell-based, second counter screen, HEK293 TRPC4/5HT1a, Fluo-4 (AID 434977;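 active means calcium signal rise above buffer-control mean plus 5 SD in both duplicates, and also a hit in the primary screen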). Conditions: Fluo-4 calcium flux, at 10 µM; hits give high values.
A short description of experiment [13]: serotonin-gated TRPC4 signal block – cell-based, second counter screen, HEK293 TRPC4/5HT1a, Fluo-4, counter-screen for TRPC4 inhibitor project, confirmation (AID 434978;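 active means primary screen active whose calcium signal fell more than 3 SD beyond the full-serotonin control mean in both duplicate plates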;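 on outcome: serotonin given first at submaximal then at maximal dose after compound preincubation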). The following applies: Fluo-4 calcium flux, at 10 µM, serotonin added to trigger calcium flux; hits give high values.
Experiment [14] concerns TRPC4 (mouse), co-expressed with 5HT1a in HEK293. Nature of the experiment: enhancement of serotonin-evoked TRPC4 response – cell-based, second counter screen, HEK293 TRPC4/5HT1a, Fluo-4, counter-screen for TRPC4 potentiator project, confirmation (AID 434979;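 active means signal rise over 3 SD above mean of control wells given weak agonist, in both repeats and first screen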). The following applies: Fluo-4 calcium flux, at 10 µM, serotonin added at its EC20 dose; hits give high values.
Experiment [15] in a line: nonspecific calcium rise without TRPC4 – cell-based, HEK293 mu-opioid receptor line, counter-screen for TRPC4 activator project, confirmation (AID 449723;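 active means hit in primary screen, with calcium signal over 5 SD above buffer well mean in both duplicates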;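 further: counter screen cells carry the mu-opioid receptor alone and lack TRPC4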). Conditions: HEK293 mu-opioid cells, Fluo-4 calcium fluorescence, at 10 µM; hits give high values.
Experiment [16] is described as follows: nonspecific potentiation of DAMGO calcium response – cell-based, HEK293 mu-opioid receptor line, counter-screen for TRPC4 allosteric potentiator project, confirmation (AID 449724;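 active means calcium signal rise more than 3 SD above the low-dose agonist control mean, in both duplicate plates and the primary screen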;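 further: HEK293 cells carrying mu-opioid receptor only with no TRPC4 channel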). Conditions: HEK293 mu-opioid receptor cells, Fluo-4 calcium flux, at 10 µM, compound added before EC20 DAMGO stimulus; hits give high values.

For some of these results: Potency and affinity values are given separately. Calls of active or inactive are those of the source.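 How the source made its calls, unless noted: active means calcium signal ratio cut to more than 3 SD under the fully stimulated control mean yet still positive, in both repeats and the primary screen; inactive means the rest.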

Short transient receptor potential channel 4 (Mus musculus), sequence (Q9QUQ5 whole entry, looked up): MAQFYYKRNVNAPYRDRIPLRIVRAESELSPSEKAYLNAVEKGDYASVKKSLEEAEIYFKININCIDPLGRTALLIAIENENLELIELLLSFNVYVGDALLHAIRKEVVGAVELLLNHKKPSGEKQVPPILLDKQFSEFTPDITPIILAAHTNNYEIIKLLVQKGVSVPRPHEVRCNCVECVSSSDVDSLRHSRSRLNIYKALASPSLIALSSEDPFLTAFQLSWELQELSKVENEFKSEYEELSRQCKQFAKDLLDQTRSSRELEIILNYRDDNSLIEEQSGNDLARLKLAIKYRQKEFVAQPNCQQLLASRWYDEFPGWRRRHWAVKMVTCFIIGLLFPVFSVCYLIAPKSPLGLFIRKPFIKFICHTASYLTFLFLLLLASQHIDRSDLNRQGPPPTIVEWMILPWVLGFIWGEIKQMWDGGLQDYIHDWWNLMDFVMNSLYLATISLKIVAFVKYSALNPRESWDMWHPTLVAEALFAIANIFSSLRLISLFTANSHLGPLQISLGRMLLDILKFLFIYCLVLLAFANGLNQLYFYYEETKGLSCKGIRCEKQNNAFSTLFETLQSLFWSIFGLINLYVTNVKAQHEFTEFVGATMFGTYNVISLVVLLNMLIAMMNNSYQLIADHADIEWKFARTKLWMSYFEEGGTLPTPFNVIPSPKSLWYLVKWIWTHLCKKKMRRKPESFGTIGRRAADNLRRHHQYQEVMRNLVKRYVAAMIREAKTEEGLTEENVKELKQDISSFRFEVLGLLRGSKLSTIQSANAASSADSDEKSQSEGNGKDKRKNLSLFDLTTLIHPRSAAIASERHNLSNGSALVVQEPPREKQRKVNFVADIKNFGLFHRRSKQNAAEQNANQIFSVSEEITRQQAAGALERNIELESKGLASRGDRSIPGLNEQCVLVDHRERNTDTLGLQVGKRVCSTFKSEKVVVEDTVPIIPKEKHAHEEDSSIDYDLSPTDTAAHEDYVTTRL
Short transient receptor potential channel 6 (Mus musculus), sequence (Q61143 whole entry, looked up): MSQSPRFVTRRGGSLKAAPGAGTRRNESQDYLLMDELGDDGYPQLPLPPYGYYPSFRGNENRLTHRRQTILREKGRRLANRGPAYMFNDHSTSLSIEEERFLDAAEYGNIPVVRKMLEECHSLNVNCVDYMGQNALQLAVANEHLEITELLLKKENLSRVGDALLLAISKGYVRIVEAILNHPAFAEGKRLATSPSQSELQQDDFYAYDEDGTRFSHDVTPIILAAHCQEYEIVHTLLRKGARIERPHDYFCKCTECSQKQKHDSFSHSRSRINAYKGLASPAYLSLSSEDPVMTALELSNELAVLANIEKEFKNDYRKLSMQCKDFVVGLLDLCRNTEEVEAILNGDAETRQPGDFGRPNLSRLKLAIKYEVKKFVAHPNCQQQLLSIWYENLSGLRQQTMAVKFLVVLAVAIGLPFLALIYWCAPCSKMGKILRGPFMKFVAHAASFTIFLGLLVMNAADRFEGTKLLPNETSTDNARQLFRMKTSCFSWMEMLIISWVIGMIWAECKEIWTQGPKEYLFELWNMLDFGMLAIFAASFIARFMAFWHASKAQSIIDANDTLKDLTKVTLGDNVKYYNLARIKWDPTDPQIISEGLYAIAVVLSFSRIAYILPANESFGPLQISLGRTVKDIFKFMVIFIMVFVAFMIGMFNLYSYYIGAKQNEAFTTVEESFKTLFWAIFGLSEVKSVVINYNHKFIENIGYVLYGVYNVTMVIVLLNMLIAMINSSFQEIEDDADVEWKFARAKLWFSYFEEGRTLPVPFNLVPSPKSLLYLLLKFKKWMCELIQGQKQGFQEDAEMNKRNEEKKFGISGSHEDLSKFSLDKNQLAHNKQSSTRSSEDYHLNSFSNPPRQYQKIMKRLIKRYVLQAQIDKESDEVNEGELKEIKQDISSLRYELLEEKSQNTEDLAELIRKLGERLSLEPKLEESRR

For the compound `O=C1/C(=C/c2ccccc2Cl)SC(=S)N1CCCC(=O)N(CCO)c1ccccc1`, the outcome in [1], in experiment [2], in experiment [3], in experiment [4], in [7] and in experiment [8] was inactive. Also, the compound was called inactive in experiment [9], in experiment [10], in experiment [11], in experiment [12], in experiment [14] and in experiment [15]. Also, the outcome in experiment [16] was inactive. Further, the inhibition is 83% (active) in experiment [5], 50% (active) in [6] and 24.9% (active) in experiment [13].

`Brc1cc2c(cc1COc1ccc(-c3nn[nH]n3)cc1)OCO2`: the outcome in experiment [1], in experiment [2], in experiment [3], in [4], in experiment [6] and in experiment [7] was inactive. In addition, the result in [8], in experiment [9], in experiment [10], in [11], in [12] and in [14] was inactive. Also, the outcome in experiment [15] and in experiment [16] was inactive. The inhibition was 89% (active) in [5] and 35.1% (active) in experiment [13].

As to `COc1cc(CNC2CCCC2)c(Br)cc1OCc1ccccc1`, the result in experiment [1], in [2], in experiment [3], in experiment [4], in [6] and in experiment [7] was inactive. Moreover, the result in experiment [8], in experiment [9], in [10], in experiment [11], in experiment [12] and in experiment [14] was inactive. Further, the result in experiment [15] and in [16] was inactive. Further, the inhibition in experiment [5] is 87% (active); in experiment [13], 34.4% (active).

For the compound `O=c1c2ccccc2nc(SCc2ccccc2)n1CC1CCCO1` (stereo unspecified), the result in experiment [1], in experiment [2], in [3], in [4], in experiment [6] and in [7] was inactive. For the same compound, the outcome in experiment [8], in [9], in experiment [10], in experiment [11], in experiment [12] and in experiment [14] was inactive. The result in experiment [15] and in [16] was inactive. The inhibition was 54% (active) in experiment [5] and 18.9% (active) in experiment [13].

`N#Cc1c(-c2cccs2)nc(SCc2ccc(Cl)cc2)[nH]c1=O`: the outcome in experiment [1], in experiment [2], in experiment [3], in [7], in experiment [8] and in experiment [9] was inactive. Besides, the compound was called inactive in [10], in [11], in experiment [12], in [14], in experiment [15] and in experiment [16]. In experiment [4], the potentiation was 15% (active). The results for the inhibition in [5], in [6] and in experiment [13] were 99% (active), 40% (active) and 11.9% (active), respectively.

For the compound `Cc1ccc(O)c(Sc2cc(C)ccc2O)c1`, the result in experiment [1], in experiment [2], in experiment [3], in [4], in experiment [6] and in experiment [7] was inactive. The result in experiment [8], in [10], in [11], in experiment [12], in experiment [14] and in experiment [15] was inactive. For the same compound, the outcome in [16] was inactive. Also, the inhibition is 97% (active) in experiment [5], 44.5% (active) in [9] and 13.7% (active) in experiment [13].

For the compound `O=C(COc1ccc(Cl)cc1)Nc1ccc(C(=O)O)cc1NC(=O)COc1ccc(Cl)cc1`, the result in experiment [1], in experiment [2], in [3], in [4], in experiment [6] and in experiment [7] was inactive. Moreover, the outcome in [8], in experiment [9], in experiment [10], in [11], in experiment [12] and in [13] was inactive. Moreover, the result in [14], in [15] and in experiment [16] was inactive. Also, the inhibition in experiment [5] was 68% (active).

Regarding `COC(=O)c1cccc(Nc2c3c(nc4ccccc24)CCC3)c1`, the outcome in [1], in experiment [2], in [3], in experiment [4], in experiment [6] and in [7] was inactive. Also, the result in experiment [8], in experiment [9], in experiment [10], in [11], in experiment [12] and in experiment [14] was inactive. Further, the result in experiment [15] and in experiment [16] was inactive. Also, the values for the inhibition in experiment [5] and in experiment [13] were 96% (active) and 30.4% (active), respectively.

Turning to `CCCCCN1C2=NCCN2c2ccccc21`, the result in [1], in experiment [2], in experiment [3], in experiment [4], in [7] and in experiment [8] was inactive. The compound was called inactive in experiment [9], in [10], in experiment [11], in experiment [12], in experiment [14] and in [15]. Moreover, in [16], the outcome was inactive. Besides, the values for the inhibition in [5], in experiment [6] and in experiment [13] were 94% (active), 70% (active) and 25.1% (active), respectively.

`O=C(CSc1nnc(-c2ccc(Cl)cc2Cl)n1C1CCCCC1)NC1CCS(=O)(=O)C1` (stereo unspecified): the result in experiment [1], in experiment [2], in experiment [3], in experiment [4], in [6] and in experiment [7] was inactive. Besides, the result in experiment [8], in [9], in experiment [10], in experiment [11], in experiment [12] and in experiment [13] was inactive. The result in experiment [14], in [15] and in experiment [16] was inactive. For the same compound, the inhibition in experiment [5] was 82% (active).

Consider `OCC1(CCc2ccccc2)CCN(Cc2ccc3nsnc3c2)CC1`, for which the outcome in [1], in [2], in [3], in experiment [4], in [6] and in [7] was inactive. The result in experiment [8], in [9], in experiment [10], in experiment [11], in experiment [12] and in experiment [13] was inactive. In addition, the outcome in experiment [14], in [15] and in experiment [16] was inactive. Besides, the inhibition in [5] is 83% (active).

Regarding `NS(=O)(=O)c1ccc(CCNCc2ccccc2OCc2ccc(Cl)cc2)cc1`, the outcome in experiment [1], in experiment [2], in experiment [3], in [4], in [7] and in experiment [8] was inactive. The outcome in experiment [9], in experiment [10], in experiment [11], in experiment [12], in [14] and in [15] was inactive. The outcome in experiment [16] was inactive. Besides, the inhibition is 87% (active) in [5], 54% (active) in [6] and 31.3% (active) in experiment [13].

For `Brc1ccc(N/N=C(/N=Nc2nn[nH]n2)c2ccccc2)cc1`, the result in experiment [1], in experiment [2], in experiment [3], in experiment [4], in experiment [5] and in [6] was inactive. Besides, the outcome in experiment [7], in experiment [8], in experiment [10], in experiment [11], in experiment [12] and in experiment [14] was inactive. In addition, the result in [15] and in [16] was inactive. Further, the figures for the inhibition in experiment [9] and in experiment [13] were 25.5% (active) and 30.4% (active), respectively.

For the compound `CC(C)=CCN1CCN(Cc2cccc3nonc23)CC1CCO` (stereo unspecified), the outcome in experiment [1], in experiment [2], in [3], in experiment [4], in [6] and in [7] was inactive. In addition, the outcome in [8], in experiment [9], in experiment [10], in experiment [11], in experiment [12] and in [14] was inactive. Also, the result in experiment [15] and in experiment [16] was inactive. Moreover, the inhibition in [5] was 91% (active); in experiment [13], 33.3% (active).

Take `COc1ccc(CN2CCN(Cc3ccccc3F)CC2)c(OC)c1`: the result in experiment [1], in experiment [2], in [3], in [4], in experiment [6] and in experiment [7] was inactive. Moreover, the result in experiment [8], in [9], in experiment [10], in experiment [11], in experiment [12] and in experiment [14] was inactive. The outcome in experiment [15] and in experiment [16] was inactive. Further, the inhibition in experiment [5] is 89% (active); in experiment [13], 30.4% (active).

In the case of `CCOC(=O)CSc1nc2ccccc2c(=O)n1CC1CCCC1`, the outcome in experiment [1], in [2], in experiment [3], in [4], in [6] and in [7] was inactive. Moreover, the outcome in [8], in experiment [9], in experiment [10], in experiment [11], in experiment [12] and in [14] was inactive. Further, the result in [15] and in [16] was inactive. Also, the figures for the inhibition in experiment [5] and in [13] were 84% (active) and 18.3% (active), respectively.
